Laboratory results from PubChem BioAssay (EPA / NIEHS).
Several values for one entry are separate records, joined by “and”; a condition that tells them apart may be missing. Identical values can stand only once. Activity calls are given as the source filed them. Rule for the calls: active = hit-call score of the fitted dose curve at least 0.9, where 1 is the maximum; inactive = score below 0.9.

Experiments:
[1] = ATG_NFI_CIS: Attagene CIS-FACTORIAL HepG2 Assay for human Nuclear Factor I (NFI) (AID 2282989); settings: HepG2 cis-regulatory reporter, NFI response element transcription; actives raise or lower the signal
In short: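 Reporter transcription driven by endogenous transcription factors in HepG2 cells; 24 h treatment. Quantitation by labelled RT-PCR fragments on capillary electrophoresis, gain- or loss-of-signal relative to DMSO.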

[2] = molecular target: Myc proto-oncogene protein (Homo sapiens) (UniProt P01106); assay: ATG_Myc_CIS: Attagene CIS-FACTORIAL HepG2 Assay for human Myelocytomatosis (Myc) Proto-Oncogene Transcription Factor (AID 2282990); settings: HepG2, Attagene cis-reporter transcription factor activity; actives raise or lower the signal
Chain of Myc proto-oncogene protein (Homo sapiens) (P01106 whole entry, looked up, the tested form may be a part): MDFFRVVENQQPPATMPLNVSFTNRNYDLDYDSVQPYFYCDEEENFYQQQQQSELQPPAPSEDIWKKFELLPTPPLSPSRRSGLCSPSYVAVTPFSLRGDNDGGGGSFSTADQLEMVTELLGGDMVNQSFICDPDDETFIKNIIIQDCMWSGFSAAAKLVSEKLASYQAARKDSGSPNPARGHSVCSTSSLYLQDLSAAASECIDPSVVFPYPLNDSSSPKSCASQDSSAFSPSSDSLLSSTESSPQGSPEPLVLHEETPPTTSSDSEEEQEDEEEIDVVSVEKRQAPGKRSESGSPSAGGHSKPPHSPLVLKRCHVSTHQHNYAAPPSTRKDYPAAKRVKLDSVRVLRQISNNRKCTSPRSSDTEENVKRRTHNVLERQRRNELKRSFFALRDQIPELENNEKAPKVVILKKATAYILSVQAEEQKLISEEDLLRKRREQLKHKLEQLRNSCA
In short: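 Fluorescence intensity of reporter-specific cDNA fragments, separated by capillary electrophoresis, gives the signal. Transfected HepG2 cells carrying cis-promoter reporter constructs are incubated with compound for 24 h; DMSO serves as baseline.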

[3] = ATG_NRF2_ARE_CIS: Attagene CIS-FACTORIAL HepG2 Assay for human Nuclear Factor Erythroid 2 Related Factor 2 (NFR2) response to Antioxidant Response Elements (ARE) (AID 2282992); settings: HepG2 Attagene ARE/NRF2 reporter, transcription factor activity; actives raise or lower the signal;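 for AC50: reporter mRNA level measured by RT-PCR and capillary electrophoresis fluorescence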
In short: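 Cis-factorial assay: transfected HepG2 reporter library, 24 h dosing, mRNA readout via RT-PCR/CE; DMSO-referenced bidirectional analysis.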

[4] = ATG_Oct_MLP_CIS: Attagene CIS-FACTORIAL HepG2 Assay for human Octamer-Binding Transcription Factor (Oct) (AID 2282993); settings: HepG2 Attagene cis-factorial Oct reporter, mRNA; actives raise or lower the signal
In short: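 Transfected HepG2 cells, 24 h treatment. Reporter mRNA quantified by RT-PCR–capillary electrophoresis; bidirectional fitting against DMSO.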

[5] = molecular target: Cellular tumor antigen p53 (Homo sapiens) (UniProt P04637); assay: ATG_p53_CIS: Attagene CIS-FACTORIAL HepG2 Assay for human p53 Transcription Factor (AID 2282994); settings: HepG2 p53 cis-element reporter, Attagene mRNA; actives raise or lower the signal
Chain of Cellular tumor antigen p53 (Homo sapiens) (P04637 whole entry, looked up): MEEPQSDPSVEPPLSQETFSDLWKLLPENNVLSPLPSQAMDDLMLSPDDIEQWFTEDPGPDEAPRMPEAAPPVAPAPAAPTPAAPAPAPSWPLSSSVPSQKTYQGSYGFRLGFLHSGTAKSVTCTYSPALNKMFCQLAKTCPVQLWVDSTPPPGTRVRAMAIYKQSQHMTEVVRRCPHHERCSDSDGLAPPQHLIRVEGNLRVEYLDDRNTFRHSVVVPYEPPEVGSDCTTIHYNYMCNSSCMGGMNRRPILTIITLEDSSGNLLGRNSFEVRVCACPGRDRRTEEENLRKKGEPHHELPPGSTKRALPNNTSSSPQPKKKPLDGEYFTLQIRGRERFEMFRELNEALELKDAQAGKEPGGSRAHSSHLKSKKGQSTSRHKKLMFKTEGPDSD
In short: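 Using HepG2 hepatoma cells carrying cis-acting multiplexed reporters, mRNA induction is detected after a 24 h exposure. Gain- and loss-of-signal responses are fitted relative to DMSO-treated cells.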

[6] = BSK_3C_TissueFactor: BioMAP Diversity Plus: 3C Assay for Tissue Factor Biomarker Activity (AID 2282997); settings: BioMAP 3C HUVEC, tissue factor biomarker readout; actives raise or lower the signal
In short: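 HUVEC were treated 24 h, then surface tissue factor measured by ELISA and fitted bidirectionally against DMSO. Parallel SRB total-protein staining assessed overt cytotoxicity at the same time point.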

[7] = BSK_3C_uPAR: BioMAP Diversity Plus: 3C Assay for Urokinase-type plasminogen activator receptor (uPAR) Biomarker Activity (AID 2282998); settings: BioMAP 3C HUVEC, uPAR biomarker ELISA; actives raise or lower the signal
In short: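 Readout: ELISA for surface uPAR. System: human umbilical vein endothelial primary cells, 24 h after chemical exposure. Analysis: bidirectional fit, DMSO baseline.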

[8] = BSK_3C_VCAM1: BioMAP Diversity Plus: 3C Assay for Vascular cell adhesion molecule 1 (VCAM1) Biomarker Activity (AID 2282999); settings: BioMAP 3C HUVEC, VCAM1 ELISA, cytokine-stimulated; actives raise or lower the signal
In short: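 Human umbilical vein endothelial cells (3C system), biomarker read by ELISA 24 h after dosing; bidirectional fit against DMSO baseline. Cytotoxicity tracked by SRB total-protein staining in parallel cultures at biomarker time.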

[9] = BSK_4H_Eotaxin3: BioMAP Diversity Plus: 4H Assay for Eotaxin 3 Biomarker Activity (AID 2283000); settings: primary human endothelial cells (HUVEC); actives raise or lower the signal
In short: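 Eotaxin-3 (CCL26) levels were measured by ELISA in HUVEC primary cultures 24 h post-dosing. Gain or loss of signal was fitted in both directions, with DMSO serving as baseline and negative control.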

Measured: AC50

CCN(CC#N)c1cccc(C)c1
inactive: [1] | [2] | [3] | [4] | [5]

c1ccc(-c2ccccn2)nc1
inactive: [1] | [2] | [3] | [4] | [5] | [6] | [7] | [8]
active: [9] 20 µM

C[Si](C)O[Si](C)(C)O[Si](C)(C)O[Si](C)C
inactive: [1] | [2] | [3] | [4] | [5]

Nc1nc2ccccc2[nH]1
inactive: [1] | [2] | [3] | [4] | [5]

COC(=O)c1c(C)cc(O)c(C)c1O
inactive: [1] | [2] | [3] | [4] | [5]

NNC(=O)c1cccc(C(=O)NN)c1
inactive: [1] | [2] | [3] | [4] | [5]

N[C@H]1C(O)O[C@H](CO)[C@H](O)[C@@H]1O (stereo partly specified)
inactive: [1] | [2] | [3] | [4] | [5]

C1=Cc2ccccc2C1
inactive: [1] | [2] | [4] | [5]
active: [3] 19.8 µM

c1ccc2c(c1)ccc1cc3c(ccc4ccccc43)cc12
active: [3] 0.12 µM | [6] 15 nM and 41.3 nM | [9] 15 nM and 37.3 nM
inactive: [1] | [2] | [4] | [5] | [7] | [8]

c1ccc(CNCc2ccccc2)cc1
inactive: [1] | [2] | [3] | [4] | [5]

CC(=O)OC(C)C
inactive: [1] | [2] | [3] | [4] | [5]

Cc1cccc(OCCOc2cccc(C)c2)c1
inactive: [1] | [2] | [4] | [5]
active: [3] 26.7 µM

CC1OC1C1CCC2(C)OC2C1 (stereo unspecified)
inactive: [1] | [2] | [4] | [6] | [7] | [8] | [9]
active: [3] 100 µM

CC=CC(=O)N(CC)c1ccccc1C
inactive: [1] | [2] | [3] | [4] | [5]

O=c1c2ccccc2nnn1CCl
inactive: [1] | [2] | [3] | [4] | [5]

CCC(C)(C)C1CCCCC1OC(C)=O (stereo unspecified)
active: [3] 134 µM
inactive: [1] | [2] | [4] | [5]

O=C1C(N(CO)C(=O)NCO)N(CO)C(=O)N1CO (stereo unspecified)
inactive: [1] | [2] | [3] | [4] | [5]

CC(C)c1ccc2c(C(C)C)cc(C(C)C)c(S(=O)(=O)O)c2c1
inactive: [1] | [2] | [4] | [5]
active: [3] 25.9 µM

CC(C)=CCC/C(C)=C\C#N
active: [3] 26.5 µM
inactive: [1] | [2] | [4] | [5]

CCOC(=O)CC
inactive: [1] | [2] | [3] | [5]

CCCCCCC(O)CO (stereo unspecified)
inactive: [1] | [2] | [3] | [4] | [5]

CCN(CCC#N)c1ccc(N=Nc2c(Cl)cc([N+](=O)[O-])cc2Cl)cc1
inactive: [1] | [2] | [3] | [4] | [5]

CCCCCCOC(=O)C(C)CC (stereo unspecified)
inactive: [1] | [2] | [3] | [4] | [5]

C=CC(=O)OCCOC(=O)C=C
inactive: [1] | [2] | [3]
active: [5] 48 µM

C1CN(SSN2CCOCC2)CCO1
inactive: [1] | [2] | [4] | [5]
active: [3] 18.8 µM

CC(=O)[C@@]1(O)CC[C@H]2[C@@H]3C[C@H](C)C4=CC(=O)C=C[C@]4(C)[C@@]3(F)[C@@H](O)C[C@@]21C
inactive: [1] | [2] | [3] | [4] | [5]

Cc1ccc(C(C)c2ccc(C)c(C)c2)cc1C
inactive: [1] | [2]
active: [3] 37.5 µM | [4] 147 µM | [5] 41.9 µM

c1ccc2c(c1)ccc1ncccc12
inactive: [1] | [4] | [8]
active: [2] 26.7 µM | [3] 148 µM | [6] 8 µM | [7] 13.4 µM | [9] 20 µM

[Cl][In]([Cl])[Cl]
inactive: [1] | [2] | [4] | [5]
active: [3] 17.6 µM

O=C1CCCCCN1SSN1CCCCCC1=O
active: [1] 153 µM | [3] 42.9 µM
inactive: [2] | [4] | [5]

Nc1ccc(N)c(Cl)c1
inactive: [4] | [6] | [7]
active: [1] 46.6 µM | [2] 33.4 µM | [3] 4.45 µM | [5] 33.4 µM | [8] 7.54 µM and 7.95 µM | [9] 20 µM and 15.1 µM

CC(=O)OCC(C)OC(C)=O (stereo unspecified)
inactive: [1] | [2] | [3] | [4] | [5]
